# Assay results reported in PMC11024108.
# Experiments:
# [1] = target: Actin, cytoplasmic 2 (UniProt P63261); test: cross-link between two proteins; cross-linking mass spectrometry
# [2] = target: Epsin-1 (UniProt Q9Y6I3); test: as above
# [3] = target: Ubiquitin-like protein NEDD8 (UniProt Q15843); test: as above
# [4] = target: Large ribosomal subunit protein bL17m (UniProt Q9NRX2); test: as above
# [5] = target: Dihydropyrimidinase-related protein 1 (UniProt P97427); test: as above
# [6] = target: Dihydropyrimidinase-related protein 3 (UniProt Q62188); test: as above
# [7] = target: Histone H2B type 1-M (UniProt Q99879); test: as above
# [8] = target: Large ribosomal subunit protein eL42 (UniProt P83881); test: as above
# [9] = target: Large ribosomal subunit protein eL30 (UniProt P62888); test: as above
# [10] = target: Histone H4 (UniProt P62805); test: as above
# [11] = target: Large ribosomal subunit protein eL27 (UniProt P61353); test: as above
# [12] = target: Actin-related protein 2/3 complex subunit 2 (UniProt Q9CVB6); test: as above
# [13] = target: Actin-related protein 2/3 complex subunit 3 (UniProt Q9JM76); test: as above
# [14] = target: Large ribosomal subunit protein uL22 (UniProt Q9CPR4); test: as above
# [15] = target: Complex III assembly factor LYRM7 (UniProt Q5U5X0); test: cross-linking mass spectrometry
# [16] = target: Malate dehydrogenase, mitochondrial (UniProt P40926); test: cross-linking mass spectrometry
# [17] = target: Elongation factor 1-alpha 1 (UniProt P68104); test: cross-linking mass spectrometry
# [18] = target: Histone H2B type 1-C/E/G (UniProt Q6ZWY9); test: cross-linking mass spectrometry
# [19] = target: Large ribosomal subunit protein uL11 (UniProt P30050); test: cross-linking mass spectrometry
# [20] = target: Large ribosomal subunit protein uL11m (UniProt Q9Y3B7); test: cross-linking mass spectrometry
# [21] = target: Large ribosomal subunit protein uL5 (UniProt P62913); test: cross-linking mass spectrometry
# [22] = target: Leucine-rich repeat-containing protein 59 (UniProt Q96AG4); test: cross-linking mass spectrometry
# [23] = target: Poly(A) RNA polymerase, mitochondrial (UniProt Q9NVV4); test: cross-linking mass spectrometry
# [24] = target: Ribosome-binding protein 1 (UniProt Q9P2E9); test: cross-linking mass spectrometry
# [25] = target: Small ribosomal subunit protein uS15 (UniProt P62301); test: cross-linking mass spectrometry
# [26] = target: Small ribosomal subunit protein eS27 (UniProt Q6ZWU9); test: cross-link between two proteins; cross-linking mass spectrometry
# [27] = target: MICOS complex subunit MIC60 (UniProt Q16891); test: as above
# [28] = target: Cytochrome c oxidase assembly factor 7 (UniProt Q96BR5); test: mass-spectrometry hit list; affinity purification or IP with mass spectrometry; cross-linking mass spectrometry
# [29] = target: Mitochondrial fission 1 protein (UniProt Q9CQ92); test: cross-link between two proteins; cross-linking mass spectrometry
# [30] = target: Plasma membrane calcium-transporting ATPase 2 (UniProt Q9R0K7); test: as above
# [31] = target: Protein piccolo (UniProt Q9QYX7); test: as above
# [32] = target: Ragulator complex protein LAMTOR4 (UniProt Q0VGL1); test: as above
# [33] = target: Ras-related C3 botulinum toxin substrate 1 (UniProt P63000); test: as above
# [34] = target: Small ribosomal subunit protein RACK1 (UniProt P68040); test: as above
# [35] = target: Small ribosomal subunit protein eS19 (UniProt Q9CZX8); test: as above
# Sequence of Mitochondrial fission 1 protein (Q9CQ92 whole entry): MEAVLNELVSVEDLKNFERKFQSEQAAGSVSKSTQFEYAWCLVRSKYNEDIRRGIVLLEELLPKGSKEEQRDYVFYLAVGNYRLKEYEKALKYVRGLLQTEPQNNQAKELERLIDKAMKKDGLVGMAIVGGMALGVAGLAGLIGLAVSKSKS
# Sequence of Dynein light chain 2, cytoplasmic, Q9D0M5 (Q9D0M5 whole entry): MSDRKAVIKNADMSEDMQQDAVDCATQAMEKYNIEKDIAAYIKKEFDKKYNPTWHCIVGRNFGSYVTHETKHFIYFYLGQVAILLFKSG
# Sequence of Ras-related protein Rab-14, Q91V41 (Q91V41 whole entry): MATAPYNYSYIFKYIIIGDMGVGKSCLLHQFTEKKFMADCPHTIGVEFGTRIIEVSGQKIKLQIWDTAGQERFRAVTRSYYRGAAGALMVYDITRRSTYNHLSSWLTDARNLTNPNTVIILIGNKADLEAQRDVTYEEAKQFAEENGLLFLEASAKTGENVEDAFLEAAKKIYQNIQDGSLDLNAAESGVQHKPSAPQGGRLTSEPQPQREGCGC
# Sequence of Plasma membrane calcium-transporting ATPase 2 (Q9R0K7 whole entry): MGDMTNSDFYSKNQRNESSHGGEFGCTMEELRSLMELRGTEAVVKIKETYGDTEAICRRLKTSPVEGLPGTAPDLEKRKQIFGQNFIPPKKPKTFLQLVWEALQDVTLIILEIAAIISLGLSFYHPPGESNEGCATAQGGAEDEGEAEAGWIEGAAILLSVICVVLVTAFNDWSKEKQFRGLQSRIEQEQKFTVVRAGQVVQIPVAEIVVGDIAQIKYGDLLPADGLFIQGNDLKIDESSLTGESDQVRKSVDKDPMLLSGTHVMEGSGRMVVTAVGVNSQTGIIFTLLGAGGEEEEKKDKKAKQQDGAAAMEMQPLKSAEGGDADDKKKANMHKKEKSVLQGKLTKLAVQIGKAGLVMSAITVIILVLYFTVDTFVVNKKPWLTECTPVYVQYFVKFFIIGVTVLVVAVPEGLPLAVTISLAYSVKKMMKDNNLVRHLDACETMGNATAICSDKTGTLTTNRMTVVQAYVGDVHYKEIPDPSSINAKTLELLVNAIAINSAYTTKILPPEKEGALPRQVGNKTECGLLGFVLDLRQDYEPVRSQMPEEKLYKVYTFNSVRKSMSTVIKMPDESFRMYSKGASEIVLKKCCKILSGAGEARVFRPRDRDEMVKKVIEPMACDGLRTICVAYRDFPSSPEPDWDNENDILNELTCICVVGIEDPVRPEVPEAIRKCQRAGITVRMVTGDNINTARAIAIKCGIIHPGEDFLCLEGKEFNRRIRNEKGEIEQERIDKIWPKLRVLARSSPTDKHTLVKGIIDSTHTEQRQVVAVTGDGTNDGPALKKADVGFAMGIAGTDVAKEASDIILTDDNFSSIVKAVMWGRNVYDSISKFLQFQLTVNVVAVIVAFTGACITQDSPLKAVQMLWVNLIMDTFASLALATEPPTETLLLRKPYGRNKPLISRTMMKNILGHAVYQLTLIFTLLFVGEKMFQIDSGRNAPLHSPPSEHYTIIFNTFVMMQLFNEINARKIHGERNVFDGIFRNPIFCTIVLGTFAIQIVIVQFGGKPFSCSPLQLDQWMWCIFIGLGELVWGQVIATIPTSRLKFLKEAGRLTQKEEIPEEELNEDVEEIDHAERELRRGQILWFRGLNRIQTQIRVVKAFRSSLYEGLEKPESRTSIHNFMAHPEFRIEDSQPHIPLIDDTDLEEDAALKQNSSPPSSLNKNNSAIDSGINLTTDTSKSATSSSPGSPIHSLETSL
substance,measurement,setting,value
"Ubiquitin-ribosomal protein eS31 fusion protein, P62979",listed as a hit,[1],yes
same,listed as a hit,[2],yes
same,listed as a hit,[3],yes
"Large ribosomal subunit protein bL32m, Q9BYC8",listed as a hit,[4],yes
"Dihydropyrimidinase-related protein 2, O08553",listed as a hit,[5],yes
same,listed as a hit,[6],yes
"Histone H4, P62805",listed as a hit,[7],yes
"Large ribosomal subunit protein uL5, P62913",listed as a hit,[8],yes
"Large ribosomal subunit protein eL43, P61513",listed as a hit,[9],yes
"Histone H2B type F-S, P57053",listed as a hit,[10],yes
"Large ribosomal subunit protein eL34, P49207",listed as a hit,[11],yes
same,listed as a hit,[9],yes
"Actin-related protein 2, P61161",listed as a hit,[12],yes
same,listed as a hit,[13],yes
"Large ribosomal subunit protein eL31, P62900",listed as a hit,[14],yes
"Acyl carrier protein, mitochondrial, O14561",listed as a hit,[15],yes
same,listed as a hit,[16],yes
"Actin, cytoplasmic 2, P63261",listed as a hit,[17],yes
"Histone H3.3, P84244",listed as a hit,[18],yes
"Elongation factor 2, P13639",listed as a hit,[19],yes
"Large ribosomal subunit protein mL53, Q96EL3",listed as a hit,[20],yes
"Small ribosomal subunit protein uS19, P62841",listed as a hit,[21],yes
"Large ribosomal subunit protein uL2, P62917",listed as a hit,[22],yes
"Leucine-rich PPR motif-containing protein, mitochondrial, P42704",listed as a hit,[23],yes
"Large ribosomal subunit protein uL1, P62906",listed as a hit,[24],yes
"Small ribosomal subunit protein eS7, P62082",listed as a hit,[25],yes
same,listed as a hit,[26],yes
"Adenylate kinase 2, mitochondrial, P54819",listed as a hit,[27],yes
same,listed as a hit,[28],yes
"Ras-related protein Rab-14, Q91V41",listed as a hit,[29],yes
P62204,listed as a hit,[30],yes
"Dynein light chain 2, cytoplasmic, Q9D0M5",listed as a hit,[31],yes
"Ragulator complex protein LAMTOR5, O43504",listed as a hit,[32],yes
"Ras-related C3 botulinum toxin substrate 3, P60763",listed as a hit,[33],yes
"Small ribosomal subunit protein uS3, P62908",listed as a hit,[34],yes
"Small ribosomal subunit protein uS9, P14131",listed as a hit,[35],yes
